Assay outcomes deposited in PubChem BioAssay by National Center for Advancing Translational Sciences (NCATS).
IL1B secr inh – blocks inflammasome-driven IL-1 beta release. THP-1 LPS/ATP IL-1B secretion, AlphaLISA, 16 h; stronger effect = lower value. activity change, % at 57.5 µM. 4.7% of 360,000 active; in the data active = activity change below about -50%; inconclusive = mostly about -30% to -49%
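THP-1 cells pretreated 1 hr with compounds (up to 57.5 uM final), then stimulated with LPS (250 ng/mL final) plus ATP (1.25 mM final); secreted IL-1B measured by AlphaLISA after 16 hr, decreased signal indicating inhibition.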
TDP1 cell noCPT – qHTS for Inhibitors of human tyrosyl-DNA phosphodiesterase 1 (TDP1): qHTS in cells in absence of CPT | DT40 Tdp1-/- hTDP1 cells, no CPT, ATP luminescence, 48 h | Potency, µM (doses to about 46.2 µM), for the others: at the top dose activity change, negative = growth inhibition, hits mostly inhibitors | 15% of 420,000 active | AID 686978, 2013; note: potency is the fitted concentration of half-maximal effect; nearly all actives have a fitted effect of over 55% in size
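Chicken DT40 Tdp1-/- cells stably complemented with human TDP1 were seeded at 400 cells/well with DMSO in place of 20 nM camptothecin. After compound pinning, cells grew at least 48 hr at 37 °C; viability read by CellTiter-Glo luminescence.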
HT1080-NT tox – kills 2HG-producing HT-1080-NT fibrosarcoma cells; 1.6% of 360,000 active; Potency, µM (doses to about 46.1 µM), inactives show top-dose activity, negative = less viability, actives largely listed as cytotoxic; HT-1080-NT fibrosarcoma viability, CellTiter-Glo ATP luminescence, 48 h; AID 686970;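 note: NT is the 2HG producing partner of a matched IDH1 knockdown line; potency is the fitted concentration of half-maximal effect; 0% = DMSO-treated cells and -100% = media-only wells without cells; nearly all actives have a fitted effect of over 55% in size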
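Read-out is CellTiter-Glo luminescence after 10 minutes at room temperature, following 48 hours' compound treatment of HT-1080-NT cells (750 cells/well, RPMI, 5% FBS, 37 degrees C).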
TDP1 cell CPT – DT40-hTDP1 cell growth loss with CPT | chicken DT40 Tdp1-/-;hTDP1 cells + 20 nM CPT, ATP luminescence, 48 h | Potency, µM (doses to about 46.2 µM), inactives show at the highest dose activity change, negative = growth inhibition, actives largely listed as inhibitors | 12% of 420,000 active | AID 686979; note: potency is the fitted concentration of half-maximal effect; nearly all actives have a fitted effect of over 55% in size
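Cell growth measured by CellTiter-Glo luminescence after a minimum 48 h, 37 C compound exposure with 20 nM CPT in Tdp1-knockout DT40 cells stably expressing hTDP1, seeded 400/well; qHTS titration format.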
HT1080 IDH1KD tx – kills HT-1080 cells with IDH1 knockdown. HT-1080 IDH1 knockdown viability, ATP luminescence, 48 h. Potency, µM (series often up to 46.1 µM), inactives show top-dose activity, negative = toxicity, hits mostly cytotoxic. 2% of 360,000 active;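 note: potency is the fitted concentration of half-maximal effect; 0% = DMSO wells and -100% = cell-free medium wells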
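After a 2 h attachment period, IDH1KD HT-1080 cells took pin-transferred compound for 48 h at 37 °C; ATP-based luminescence after 10 min room-temperature reagent incubation reported viability.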
Starred values were filed as active, the others as inactive; i = inactive; ? = inconclusive; . = not tested or not shown. Compounds with a hit are over-represented: about 19% of the library has one in this group of screens. Unless noted, calls come from the whole dose curve; as a rule, active = well fitted curve in the direction sought with a large enough effect; inconclusive = small, poorly fitted or top-dose-only effect, or another doubt; inactive = no such curve, though single readings can be large; an effect the other way counts as inactive or inconclusive. Unless noted, % is set by controls: 0 for no effect and ±100 for the full control effect.

SMILES | IL1B secr inh | TDP1 cell noCPT | HT1080-NT tox | TDP1 cell CPT | HT1080 IDH1KD tx
O=C1C=C(Nc2ccc(Cl)cc2Cl)CC(c2ccco2)C1 (stereo not drawn) | -2 | 4.1µM* | 3.7µM* | 3.7µM* | 2.3µM*
COc1ccc(NC(=O)CN(C)C(=O)c2cc(-c3ccc(OC)cc3)nc3ccccc23)cc1 | ? | ? | -21% | ? | -11%
CN1CCC(=O)N([C@H](CSc2ccccc2)Cc2ccccc2)CC1 | -4 | ? | 0% | ? | -7%
CCC1CCCCN1C(=O)CCC(=O)Nc1nnc(C(F)(F)F)s1 (stereo not drawn) | 5 | 12% | -3% | 9% | -7%
COc1ccc(CCC(C)N(C)Cc2ccccc2)cc1 (stereo not drawn) | -4 | ? | -4% | -21% | -2%
C=CCSc1nccc(-c2nn(-c3ccc(C)cc3)ccc2=O)n1 | -25 | 5.8µM* | ? | 7.3µM* | ?
O=C(Nc1cccc(-c2ccc(N3CCOCC3)nn2)c1)c1cccc(Cl)c1 | 11 | 21µM* | 2% | -21% | -1%
COc1ccc(C(c2sc3ncnn3c2O)N2CCN(c3ccccc3F)CC2)cc1OC (stereo not drawn) | -3 | 21µM* | -1% | 12µM* | -5%
COC(=O)C[C@H]1C[C@@H]2c3cc(NS(=O)(=O)c4cccc(OC)c4)ccc3O[C@@H]2[C@@H](CO)O1 | -1 | ? | 0% | ? | -4%
Cc1cc(C(=O)COC(=O)Cc2n[nH]c(=O)c3ccccc23)c(C)n1CC(F)(F)F | 14 | -25% | 4% | -23% | -2%
COC(=O)c1ccc2c(c1)C(C)(C)C(/C=C/c1ccccc1O)=[N+]2C | -100* | 3.2µM* | 4.5µM* | 3.2µM* | 3.5µM*
CN(CC(=O)Nc1cccc(F)c1)C(=O)c1cc(-c2ccccc2)nc2ccccc12 | -24 | ? | -9% | ? | -12%
COc1cccc(CC2(CO)CCCN(Cc3ccc(-c4ccco4)cc3)C2)c1 (stereo not drawn) | 7 | 21µM* | ? | 23µM* | ?
Cn1cc(CN2CCc3sccc3C2)c(-c2ccccc2F)n1 | 14 | -26% | -7% | -3% | 21%
COc1ccc(NC(=O)CSCC(=O)N(C)CC(=O)Nc2ccc(Cl)c(C(F)(F)F)c2)cc1 | -7 | ? | ? | ? | -28%
CN(Cc1ccccc1)C(=O)c1cccc(NC(=O)Cc2ccc(NC(=O)C3CCN(C(=O)C4CCC4)CC3)cc2)c1 | -3 | 23µM* | 0% | ? | -2%
O=C(Cn1cnc2c(nnn2Cc2ccccc2)c1=O)Nc1ccc2c(c1)OCCO2 | 18 | 3% | -26% | -28% | -18%
Cc1csc(N=Nc2ccc(N(C)C)cc2)[n+]1[O-] | -80* | 9.2µM* | ? | 10µM* | ?
O=C(Nc1nc(-c2cc3ccccc3oc2=O)cs1)c1ccco1 | 1 | ? | -3% | ? | 11%
CC1CN(C(=O)COC(=O)c2cc(=O)[nH]c3ccccc23)CC(C)O1 (stereo not drawn) | 2 | 3% | 2% | 2% | 15%
O=C(NC1CC2CCC1C2)C1COc2ccccc2O1 (stereo not drawn) | -14 | -7% | 7% | -9% | 2%
Cc1cc(S(=O)(=O)NCc2ccccc2)ccc1OCC(=O)Nc1cccc([N+](=O)[O-])c1 | ? | 21µM* | -21% | 18µM* | ?
CN(C)S(=O)(=O)c1cccc(NC(=O)c2cc(-c3cccs3)nc3ccccc23)c1 | -3 | 10µM* | 7% | ? | 7%
O=C(/C=C/c1ccc(Br)cc1)NC(=S)NNC(=O)c1ccco1 | 39 | 18µM* | 16µM* | ? | 15µM*
N#CCCn1cc(C=C(C#N)C#N)c(-c2ccc(Cl)cc2)n1 | -28 | ? | -13% | 16µM* | -7%
SMILES | IL1B secr inh | TDP1 cell noCPT | HT1080-NT tox | TDP1 cell CPT | HT1080 IDH1KD tx
O=C(Nc1ccc(CN2CCS(=O)(=O)CC2)cc1)c1ccccc1 | -4 | -4% | 9% | 9% | 6%
Cn1c(=N)n(CC(=O)c2ccc(Br)s2)c2ccccc21 | -95* | 18µM* | 26µM* | 26µM* | ?
COc1cc(F)ccc1-c1csc(C(O)c2ccc(F)cc2)n1 (stereo not drawn) | -6 | ? | -2% | 23µM* | ?
CSc1ccccc1OCc1cc(C(=O)N(C)Cc2ccc3nsnc3c2)no1 | i | -28% | 7% | ? | 5%
CCCCc1ccc(NC(=O)CSc2nc(=O)n(CCN(CC)CC)c3c2CCC3)cc1 | -80* | ? | -2% | ? | -2%
Cc1cc(C)nc(NC(=S)Nc2ccc(Br)cc2Cl)c1 | 0 | 6.5µM* | 6% | 6.5µM* | 5%
Cc1c(Cl)cccc1NC(=O)c1cc(-c2ccccc2O)n[nH]1 | -60* | ? | ? | ? | ?
O=C(Cn1c(=O)oc2ccccc21)NCc1cccc(Cl)c1 | . | -20% | . | ? | .
Cc1ccc(-c2noc(-c3ccccc3C(=O)N3CCCC3)n2)cc1 | -6 | 23µM* | -16% | 16µM* | -15%
OC(CNCC1(N2CCCCC2)CCCCC1)COc1ccc(Cl)cc1Cl (stereo not drawn) | -91* | 15µM* | ? | ? | 18µM*
O=C(CCCCl)NC(=S)Nc1cc(C(F)(F)F)ccc1N1CCOCC1 | ? | 15µM* | -16% | ? | -13%
Cc1[nH]c(-c2ccc(F)cc2)cc1C(=O)N1CCN(c2cccc(Cl)c2)CC1 | -87* | 16µM* | ? | -8% | ?
CC(=O)Nc1ccc(SC[C@H](Cc2ccccc2)N2CC[C@@H](N)CCC2=O)cc1 | . | 0.13µM* | . | -25% | .
CCOC(=O)[C@]12CCCC=C1N(Cc1cccc3ccccc13)C(=O)[C@H](CC(=O)N1CCC(c3ccccc3)CC1)C2 | -19 | ? | 2% | ? | -3%
Cc1ccc(C(=O)Nc2ccc(C)c(S(=O)(=O)Nc3ccccc3Cl)c2)s1 | -62* | ? | -21% | ? | ?
O=C(Nc1cc(S(=O)(=O)N2CCOCC2)ccc1-n1cncn1)c1ccc(Cl)cc1 | ? | 29µM* | -6% | ? | 17%
N=c1n(CCN2CCOCC2)c2ccccc2n1CC(=O)c1cccc([N+](=O)[O-])c1 | -2 | 23µM* | 0% | 16µM* | -18%
CC(C)CCNC(=O)CCC(=O)NNc1nc2ccccc2c2nc(-c3ccccc3)nn12 | -2 | 21µM* | -12% | 21µM* | -8%
CN(C)C(CNS(=O)(=O)c1cc([N+](=O)[O-])ccc1Cl)c1ccco1 (stereo not drawn) | -5 | ? | -1% | ? | -4%
CCc1ccc(NC(=O)NCc2cccnc2)cc1 | 5 | 5% | 7% | 3% | 9%
COc1ccc(N2CCN(Cc3nc4c(c(=O)[nH]c(=O)n4C)n3Cc3ccc(C)cc3)CC2)cc1 | . | ? | . | -2% | .
CC[C@]12c3[nH]c4cc(-c5ccco5)ccc4c3CCN1C(=O)[C@@H](CC(=O)NCc1ccc(OC)c(OC)c1)C[C@@H]2C(=O)N1CCN(C(=O)C2CC2)CC1 | ? | ? | 9% | ? | 1%
C1N2CN3CN1CN(C2)C3 | -14 | -11% | 6% | -4% | 6%
